Activity calls are given as the source filed them.
What was measured:
[1] = system: Human papillomavirus type 1a protein E7 (residues 44-93); test: small molecules binding HPV E7 44-93 – biochemical, small-molecule microarray, residues 44-93, 635 nm fluorescence, primary screen (AID 1108); conditions: fluorescence 635 nm, higher = more signal;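 further: E7 fragment applied at 1 µg/mL in TBST for 1 h at 4 C; score combines spot fluorescence with its signal to noise ratio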
[2] = hepatitis C replication reporter changes, two-sided – Huh7 cells, luciferase reporter, HCV replication inhibitor project, primary screen (AID 1109); conditions: Huh7 HCV replicon luciferase reporter, 48 h; higher = more signal;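 further: huh7 hepatoma cells harbouring a luciferase neomycin HCV replicon reporter; luciferase luminescence as measure of HCV replicon replication; test concentration not given here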
[3] = target: Left-right determination factor 2 (Homo sapiens) (UniProt O00292); test: small molecules binding LEFTY2 protein – biochemical, small-molecule microarray, 635 nm fluorescence scan, primary screen (AID 1110); conditions: higher = more signal
[4] = target: Calmodulin-1 (Homo sapiens) (UniProt P0DP23); test: small molecules binding calmodulin-1 with EGTA – biochemical, small-molecule microarray, Cy5-labelled CALM1, profiling panel (AID 1111); conditions: Cy5-CALM1 binding fluorescence, higher = more signal;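 further: labelled calmodulin applied in Tris saline Tween buffer holding calcium plus EGTA and DTT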
[5] = target: Calmodulin-1 (Homo sapiens) (UniProt P0DP23); test: small molecules binding Ca-loaded calmodulin-1 – biochemical, small-molecule microarray, Cy5-labelled CALM1, plus calcium, artefact control for SMM control-protein annotation, profiling panel (AID 1112); conditions: Cy5-CALM1 binding fluorescence, higher = more signal;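 further: score merges spot fluorescence with signal to noise from triplicate slides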
[6] = probe aWnt5a binding to arrayed compounds – biochemical, biotinylated probe, 635/667 nm fluorescence, primary screen (AID 1113); conditions: small-molecule microarray, higher = more signal;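 further: score merges 667 nm fluorescence intensity with signal-to-noise per printed feature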
[7] = probe aShh binding to arrayed compounds – biochemical, biotinylated probe, 635/667 nm fluorescence, primary screen (AID 1114); conditions: small-molecule microarray, higher = more signal;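 further: probe is biotin-labelled aShh protein from a stem cell growth factor screen; measures binding of labelled protein to compounds printed on the slide; score merges feature fluorescence at 667 nm with signal-to-noise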
[8] = probe aNog binding to arrayed compounds – biochemical, biotinylated probe, 635/667 nm fluorescence, primary screen (AID 1115); conditions: small-molecule microarray, higher = more signal;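 further: probe is biotinylated aNog protein used at 0.15 µg/mL for 1 h at 4 C; z-score combines 667 nm fluorescence of each spot with its signal to noise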
[9] = target: Torsin-1A-interacting protein 1 (Homo sapiens) (UniProt Q5JTV8); test: compound microarray binding of lysate hLAP1 – cell lysate, small-molecule microarray, COS7 lysate, 635/667 nm fluorescence, primary screen (AID 1116); conditions: 635 nm fluorescence, higher = more signal
[10] = target: Alpha-bungarotoxin (Bungarus multicinctus) (UniProt P60615); test: compounds binding labelled alpha-BTX control protein – biochemical, small-molecule microarray, Alexa647 label, 635/667 nm fluorescence, artefact control for SMM control protein annotation, profiling panel (AID 1117); conditions: alpha-BTX-A647 binding fluorescence, higher = more signal
Albumin (Bos taurus) = Albumin (Bos taurus) (UniProt P02769); test: compounds binding labelled BSA control protein – biochemical, small-molecule microarray, Alexa647 label, 635/667 nm fluorescence, artefact control for SMM control protein annotation, profiling panel (AID 1118); conditions: BSA-A647 binding, fluorescence 635 nm, higher = more signal;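 further: score merges 667 nm emission intensity and signal-to-noise per printed compound spot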
[11] = probe aXIP binding to arrayed compounds – biochemical, NeuroSMM set, 635/667 nm fluorescence, primary screen (AID 1119); conditions: small-molecule microarray, higher = more signal, called active from +8 up or from −8 down;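 further: probe is the protein aXip251-270 applied at 1 µg/mL to compound-printed slides; binding of probe to printed compounds measured as 667 nm fluorescence plus signal to noise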
[12] = probe aNOTCH3 binding on compound microarray – biochemical, small-molecule microarray, 635/667 nm fluorescence, primary screen (AID 1120); conditions: higher = more signal;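 further: probe is a biotin-tagged antibody raised against NOTCH3 rather than NOTCH3 protein; score merges spot fluorescence near 667 nm with spot signal to noise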
[13] = probe aNOTCH2 binding on compound microarray – biochemical, small-molecule microarray, 635/667 nm fluorescence, primary screen (AID 1121); conditions: higher = more signal;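 further: score merges feature fluorescence read at 667 nm with its signal to noise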
[14] = target: Carbonic anhydrase 2 (Homo sapiens) (UniProt P00918); test: compounds binding carbonic anhydrase 2 – biochemical, small-molecule microarray, Alexa647-labelled CAII, profiling panel (AID 1122); conditions: CAII-A647 binding fluorescence, higher = more signal
[15] = COS7 lysate on small-molecule microarray, probe aHis, 635 nm (AID 1123); conditions: COS7 cell lysate, fluorescence, higher = more signal;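 further: z-score combines 667nm fluorescence intensity with signal-to-noise per printed compound spot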
[16] = probe aLAP1 signal on lysate-treated microarray – cell lysate, small-molecule microarray, COS7 lysate, primary screen (AID 1124); conditions: probe aLAP1, fluorescence, higher = more signal;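 further: lysate comes from COS7 cells expressing LAP1 and is applied at 0.3 µg/mL; score merges spot fluorescence near 667 nm with signal-to-noise over triplicate slides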
Sam68 (KHDRBS1) = test: compounds binding KHDRBS1 protein – biochemical, small-molecule microarray, 635 nm fluorescence, primary screen (AID 1125); conditions: higher = more signal;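 further: score merges 667 nm channel intensity with signal to noise over triplicate slides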
[17] = system: Chordin-like protein 2 (CHRDL2); test: compounds binding chordin-like 2 – biochemical, small-molecule microarray, 635 nm fluorescence, primary screen (AID 1126); conditions: fluorescence 635 nm, higher = more signal;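 further: printed compound slides probed with Chrdl2 protein at 4 µg/mL for 1 h at 4 C; score merges 667 nm emission intensity with signal to noise over three replicate slides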
[18] = target: Concanavalin-A (Canavalia ensiformis) (UniProt P02866); test: compounds binding concanavalin A lectin – biochemical, small-molecule microarray, Alexa647 label, 635 nm, artefact control for SMM control protein annotation, primary screen (AID 1127); conditions: ConA-A647 binding fluorescence, higher = more signal;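 further: z combines 667 nm emission intensity with signal-to-noise across three replicate slides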
Sequence of Concanavalin-A (Canavalia ensiformis) (P02866 whole entry, looked up): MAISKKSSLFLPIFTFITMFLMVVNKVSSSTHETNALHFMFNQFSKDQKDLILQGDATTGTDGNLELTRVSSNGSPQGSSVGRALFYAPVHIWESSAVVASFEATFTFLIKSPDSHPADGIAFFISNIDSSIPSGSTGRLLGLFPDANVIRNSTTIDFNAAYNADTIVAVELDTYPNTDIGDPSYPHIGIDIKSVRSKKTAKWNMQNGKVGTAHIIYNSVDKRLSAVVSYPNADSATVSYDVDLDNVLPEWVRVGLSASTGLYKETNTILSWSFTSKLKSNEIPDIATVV

Sequence of Albumin (Bos taurus) (P02769 whole entry, looked up): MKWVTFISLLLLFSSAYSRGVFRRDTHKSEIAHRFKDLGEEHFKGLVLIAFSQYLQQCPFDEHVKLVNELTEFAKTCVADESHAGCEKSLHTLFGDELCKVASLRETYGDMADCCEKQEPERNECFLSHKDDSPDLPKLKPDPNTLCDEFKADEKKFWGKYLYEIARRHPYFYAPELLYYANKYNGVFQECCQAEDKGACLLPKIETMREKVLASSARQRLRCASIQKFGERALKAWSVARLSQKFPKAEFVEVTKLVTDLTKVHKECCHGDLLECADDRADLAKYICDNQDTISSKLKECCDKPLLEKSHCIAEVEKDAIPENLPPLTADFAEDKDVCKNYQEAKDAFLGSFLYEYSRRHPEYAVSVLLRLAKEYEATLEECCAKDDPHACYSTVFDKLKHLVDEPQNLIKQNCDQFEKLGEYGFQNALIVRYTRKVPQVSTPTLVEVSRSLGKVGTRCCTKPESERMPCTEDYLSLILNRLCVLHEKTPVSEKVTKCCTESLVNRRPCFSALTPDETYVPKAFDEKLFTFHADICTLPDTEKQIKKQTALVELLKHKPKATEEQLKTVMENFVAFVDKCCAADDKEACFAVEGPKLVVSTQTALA
Sequence of Torsin-1A-interacting protein 1 (Homo sapiens) (Q5JTV8 whole entry, looked up): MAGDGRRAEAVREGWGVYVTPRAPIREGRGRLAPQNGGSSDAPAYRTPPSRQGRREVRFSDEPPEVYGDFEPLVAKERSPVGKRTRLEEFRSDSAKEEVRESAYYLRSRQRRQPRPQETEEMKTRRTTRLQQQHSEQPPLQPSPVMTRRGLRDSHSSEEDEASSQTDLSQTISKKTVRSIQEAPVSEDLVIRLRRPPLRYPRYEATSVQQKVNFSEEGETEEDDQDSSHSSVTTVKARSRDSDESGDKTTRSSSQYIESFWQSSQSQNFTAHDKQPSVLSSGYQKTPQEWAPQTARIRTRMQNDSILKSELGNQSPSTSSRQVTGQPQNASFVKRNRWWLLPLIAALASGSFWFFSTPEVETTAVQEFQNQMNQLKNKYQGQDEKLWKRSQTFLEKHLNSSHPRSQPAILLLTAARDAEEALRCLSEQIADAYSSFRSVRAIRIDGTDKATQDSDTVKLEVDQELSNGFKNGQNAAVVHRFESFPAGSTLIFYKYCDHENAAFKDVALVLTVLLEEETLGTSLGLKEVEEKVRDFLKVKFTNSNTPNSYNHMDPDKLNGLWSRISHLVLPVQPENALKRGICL
Sequence of Alpha-bungarotoxin (Bungarus multicinctus) (P60615 whole entry, looked up): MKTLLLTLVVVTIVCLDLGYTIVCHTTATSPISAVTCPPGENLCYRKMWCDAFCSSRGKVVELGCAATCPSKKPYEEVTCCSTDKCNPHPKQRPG
Sequence of Left-right determination factor 2 (Homo sapiens) (O00292 whole entry, looked up): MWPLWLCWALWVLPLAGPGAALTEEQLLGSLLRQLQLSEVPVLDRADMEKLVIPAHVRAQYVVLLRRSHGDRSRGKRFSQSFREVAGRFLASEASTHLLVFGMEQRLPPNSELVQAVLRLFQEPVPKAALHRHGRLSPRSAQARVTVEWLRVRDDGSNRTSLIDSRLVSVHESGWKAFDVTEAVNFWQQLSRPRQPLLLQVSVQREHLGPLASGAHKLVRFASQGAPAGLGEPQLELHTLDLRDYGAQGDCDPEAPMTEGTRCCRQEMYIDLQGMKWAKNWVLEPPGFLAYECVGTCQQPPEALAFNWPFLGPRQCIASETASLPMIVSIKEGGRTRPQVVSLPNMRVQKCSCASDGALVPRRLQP

Row | Compound | composite z-score [1] | z-score [2] | composite z-score [3] | composite z-score [4] | composite z-score [5] | composite z-score [6] | composite z-score [7] | composite z-score [8] | composite z-score [9] | composite z-score [10] | composite z-score (Albumin (Bos taurus)) | composite Z-score [11] | composite z-score [12] | composite z-score [13] | composite z-score [14] | composite z-score [15] | composite z-score [16] | composite z-score (Sam68 (KHDRBS1)) | composite z-score [17] | composite z-score [18]
1 | CC[C@@H](c1ccccc1)n1c(=O)n2n(c1=O)[C@H]1[C@H](O)[C@@H]3O[C@@H]3C(=NOCC(C)C)[C@H]1CC2 | 0.284 | -2.11 | 0.143 | -0.0128 | -0.178 | -0.12 | -0.14 | -0.407 | 0.107 | -0.088 | -0.231 | -0.0127 (inactive) | -0.0189 | -0.0986 | 0.308 | 0.0644 | 0.422 | 0.362 | -0.086 | 0.0275
2 | COC(=O)[C@H](C)NC(=O)CCC1CC(OC(=O)NCCc2ccc(F)cc2)CC2(CCCC(COC(=O)NCC(c3ccccc3)c3ccccc3)O2)O1 (stereo not given in full) | 1.39 | -0.375 | 0.386 | 0.084 | -0.443 | -0.124 | 0.0062 | -0.152 | 0.516 | 0.853 | 0.675 | 0.269 (inactive) | -0.0932 | -0.1 | 0.343 | 1.44 | 0.031 | 1.22 | 0.17 | 0.714
3 | COCCNC(=O)OCC1CCCC2(CC(OC(=O)NCCc3ccc(F)cc3)CC(CCC(=O)N[C@@H](C)C(=O)OC)O2)O1 (stereo not given in full) | 1.37 | -0.376 | 1.02 | -0.104 | -0.685 | -0.0643 | -0.0035 | -0.0827 | 0.0096 | 0.429 | 0.456 | -0.126 (inactive) | 0.0228 | -0.144 | 0.245 | 0.292 | -0.0037 | 1.3 | 0.581 | 0.769
4 | COC(=O)CC=C[C@@H](C)[C@@H](C=NO[C@@H](C)c1cc(-c2c(C)cc(C)cc2C)no1)OC | -1.29 | -0.378 | -0.627 | -0.908 | -1.48 | -0.295 | -0.2 | 0.531 | -1.75 | -1.11 | -0.387 | -0.483 (inactive) | -0.161 | -0.156 | -0.604 | -0.556 | -0.52 | -1.32 | -1.36 | -0.627
5 | C=C(/C(=C/C[C@H](OC(=O)c1ccncc1)c1ccc(OCCO)cc1)c1cnc2ccccc2c1)C(C)C | 1.31 | -2.01 | 1.06 | 0.0481 | -0.708 | 0.0324 | 0.13 | -0.338 | 2.24 | 1.67 | 0.139 | 0.184 (inactive) | 0.173 | -0.118 | 0.946 | 0.118 | 0.62 | 1.32 | 1.14 | 1.16
6 | C=CC[C@@H]1C=C[C@H](ON=C2c3cc(OC)ccc3O[C@H](c3cccc(OC)c3)[C@H]2O)[C@@H](CO)O1 | -0.208 | -0.892 | 0.194 | -0.569 | -0.319 | -0.175 | -0.288 | 0.151 | -0.103 | 1.42 | 0.764 | 0.196 (inactive) | -0.253 | -0.0956 | 0.427 | 0.425 | 0.266 | -0.194 | 0.105 | -0.302

Reference: PubChem BioAssay
